HCV NS3h FP: hepatitis C NS3 helicase inhibition, primary screen; NS3h Cy5-dT15 DNA binding, fluorescence polarization; inhibition, % at 100 µM; 16,000 compounds, 1.6% hits; AID 687043;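 active = inhibition above the average over every tested compound plus 3 SD, cut at about 40% in these data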
Cy5 interf NS3h: enhances or quenches Cy5 fluorescence in NS3h assay; Cy5-dT15 DNA with NS3h, fluorescence interference; actives lie on both sides; signal over control mean, under 1 quenches; fluorescence interference ratio at 100 µM; 16,000 compounds, 6% hits; AID 720488;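 active = compound fluorescence over control fluorescence at most 0.8, a quencher, or at least a set upper limit, an enhancer; inactive = ratio between 0.8 and the set upper limit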
Numbers without * were called inactive. The list is not random: actives were taken first. Their share in the collection is about 7.6%.

SMILES	HCV NS3h FP	Cy5 interf NS3h
CCN(CC)C(=O)c1ccccc1NC(=O)c1ccccc1Cl	4.0	1
O=C1S/C(=C\c2cccs2)C(=O)N1c1ccccc1	1.2	0.637*
CCc1ccccc1NC(=O)[C@H]1CC=CC[C@H]1C(=O)O	18.6	0.739*
COc1ccc(C2CC(O)C(C)C(c3ccc(OC)cc3)N2)cc1 (stereo not drawn)	15.9	0.726*
O=C(CSc1nc2ccccc2o1)OCC(=O)c1ccc(F)cc1	6.7	0.933
CC1CCc2c(sc3nc(-c4ccco4)[nH]c(=O)c23)C1 (stereo not drawn)	-17.8	1.02
O=C(CSc1nnc(-c2ccco2)n1-c1ccccc1)Nc1ccccc1[N+](=O)[O-]	4.3	0.979
COC(=O)c1ccc(NC(=S)NC(=O)c2ccc(OC)cc2)cc1	21.0	0.946
COc1ccc2c(-c3ccccc3)cc(=O)[nH]c2c1	2.0	0.984
O=C1/C(=C\c2ccc(C(F)(F)F)cc2)SC(=S)N1c1ccccc1	2.8	1.03
CC(=O)Nc1ccc(S(=O)(=O)NNC(=O)c2ccccc2Cl)cc1	15.0	0.746*
Cc1nc2sc3c(c2c(=O)[nH]1)CCC3	2.2	0.633*
CC1=NN(c2ccccc2)C(=O)/C1=C\C=C\c1cccc([N+](=O)[O-])c1	-18.7	1.02
O=C(COc1ccc(Cl)cc1)Nc1cc([N+](=O)[O-])ccc1F	9.7	0.88
O=[N+]([O-])c1cccc(C2=Nc3ccc([N+](=O)[O-])cc3ON2)c1	2.2	0.743*
O=C(CSc1nc2ccccc2[nH]1)Nc1ccc(F)c([N+](=O)[O-])c1	16.1	0.846
COc1ccc(S(=O)(=O)Nc2ccc(Br)cc2C)cc1	17.5	1.08
COc1cc(Br)cc(/C=C2\C(=O)NN(c3ccccc3)C2=O)c1O	45.1*	0.818
O=C(COc1ccccc1Cl)Nc1c[nH]c(=O)[nH]c1=O	-37.0	1.3*
COc1cc(/C=N\NC(=O)/C(=C\c2ccc3c(c2)OCO3)NC(=O)c2ccccc2)cc(OC)c1O	10.7	0.994
CN1CCN(C(=O)c2cnn3c2NC(c2ccc(Br)cc2)CC3C(F)(F)F)CC1 (stereo not drawn)	1.7	1.04
CC1(C)C(c2ccccc2)=[N+]([O-])C2(CCCCC/C2=N/NC(N)=S)N1O (stereo not drawn)	-4.9	1.05
COc1cc(/C=C2/C(=O)NN(c3ccc(Cl)cc3)C2=O)cc(Br)c1O	-1.4	0.772*
COc1ccc(C2N(c3ccccc3)CCN2c2ccccc2)cc1O	10.6	0.753*
COc1cc(C=C2C(=O)NC(=O)NC2=O)ccc1OCCC(C)C	24.0	0.8*
SMILES	HCV NS3h FP	Cy5 interf NS3h
CCc1ccc(NC(=O)C(=O)NCC2CCCO2)cc1 (stereo not drawn)	18.0	0.755*
COc1ccc(C2N(Cc3ccccc3)CCN2Cc2ccccc2)cc1OC	11.5	0.907
CC(=O)N/C(=C\c1cccc([N+](=O)[O-])c1)C(=O)NC(C)C	5.7	1
CC(C)c1ccc(CNc2cc(N3CCN(S(=O)(=O)c4ccccc4)CC3)ccc2[N+](=O)[O-])cc1	6.4	1.13
COc1ccc2c(=O)cc(C(Cl)(Cl)Cl)oc2c1	15.2	0.654*
CCOc1ccc(NC(=O)c2ccc(Cl)c([N+](=O)[O-])c2)cc1	17.0	0.731*
O=C(O)c1ccc2c(c1)C(=O)N(c1ccc(-c3nc4cc(N5C(=O)c6ccc(C(=O)O)cc6C5=O)ccc4[nH]3)cc1)C2=O	10.5	0.651*
O=[N+]([O-])c1ccccc1-c1nc(-c2ccccc2)c(-c2cccs2)[nH]1	12.7	0.989
O=C(NCC1CCCO1)C(=O)Nc1ccccc1F (stereo not drawn)	2.3	0.986
Cc1oc2ccc(O)cc2c1C(O)c1ccccc1 (stereo not drawn)	4.5	0.908
COc1ccc2c(c1[N+](=O)[O-])CCC/C2=N\OC(=O)c1cccc2ccccc12	0.3	1.01
Cc1nc2cc(-c3ccco3)[nH]n2c(=O)c1C	8.7	0.766*
CC(/C=C1\SC(=S)N(C(Cc2ccccc2)C(=O)O)C1=O)=C\c1ccccc1 (stereo not drawn)	-1.9	1
O=C(CCC1CCCC1)NC1CCCCCCC1	-0.7	0.99
COc1ccc(S(=O)(=O)N(CCc2ccccc2)CC(=O)NCCc2ccccc2)cc1	23.6	1.02
COC(=O)C1=C(C)N=c2s/c(=C/c3cccnc3)c(=O)n2C1c1cccs1 (stereo not drawn)	12.5	1.02
COc1ccc(NC(=O)c2ccc(OC(C)=O)cc2)cc1O	2.1	1.02
CCOC(=O)c1cc(-c2ccc(C=C3C(=O)N(C)C(=O)N(C)C3=O)o2)ccc1Cl	5.6	1.09
O=C1NN(c2ccccc2)C(=O)/C1=C/c1cccc2ccccc12	19.4	1.03
COC(=O)c1sccc1NC(=O)c1c(-c2c(Cl)cccc2Cl)noc1C	4.7	1.1
O=C1/C(=C/c2ccc(Cl)c(Cl)c2)SC(=S)N1C1CCS(=O)(=O)C1 (stereo not drawn)	4.5	0.973
Cc1ccccc1NC(=O)CSc1ccccc1	7.1	1.04
Cc1cc([N+](=O)[O-])ccc1-c1ccc(CO)o1	1.4	0.922
COc1cccc(NC(=O)CSc2nc3ccccc3o2)c1	11.5	0.666*
O=C1C2C3CCC(O3)C2C(=O)N1c1cccc([N+](=O)[O-])c1 (stereo not drawn)	-0.3	0.896
SMILES	HCV NS3h FP	Cy5 interf NS3h
O=C(CSCc1ccc(F)cc1)Nc1ccccc1	7.1	0.933
Cc1ccc(N2C(=O)CC(N3CCN(Cc4ccccc4)CC3)C2=O)cc1 (stereo not drawn)	-1.0	1.03
CCN(CC)/C(=N\OCc1ccc(Cl)cc1Cl)c1nonc1N	15.9	0.67*
CCOc1cc(C=C2C(=O)NC(=O)NC2=O)ccc1OCCOc1ccccc1C	7.3	1.04
Cc1ccc(N2C(=O)CC(NC3CCN(Cc4ccccc4)CC3)C2=O)cc1 (stereo not drawn)	10.0	1.31*
Cc1cccc(Nc2c3c(c(C#N)c4nc5ccccc5n24)CCC3)c1	24.1	1.05
NC(=O)c1ccc(Sc2nc3ccccc3s2)c([N+](=O)[O-])c1	6.4	1.03
O=C(c1cccc(N2C(=O)C3C4C=CC(C4)C3C2=O)c1)c1cccc(N2C(=O)C3C4C=CC(C4)C3C2=O)c1 (stereo not drawn)	43.0*	1.06
CCN(Cc1ccccc1)C(=O)c1cc(C(=O)OC)cc([N+](=O)[O-])c1	8.7	0.664*
CC1CC(Nc2ccccc2)c2ccccc2N1C(=O)COc1ccc(Cl)cc1 (stereo not drawn)	9.1	1.04
Cc1cccc(-n2c(O)c(C3=c4ccccc4=NC3=O)sc2=O)c1	4.1	0.921
CCOc1cc(OCC)cc(C(=O)Nc2ccc3oc(-c4cccc(F)c4)nc3c2)c1	-8.4	0.994
CCOC(=O)c1c(NC(=O)Cn2nc(C(F)(F)F)cc2C)sc2c1CCC(C)C2 (stereo not drawn)	5.6	0.976
COc1ccc(/C=N\n2cnnc2)cc1Br	-14.7	1
CCCC1(O)CC(c2ccccc2)N(C)C(c2ccccc2)C1C (stereo not drawn)	-16.9	0.924
O=C(O)CCC(C(=O)O)N1C(=O)/C(=C\C(Cl)=C/c2ccc([N+](=O)[O-])cc2)SC1=S (stereo not drawn)	11.5	0.635*
C/C(=N/N=C1\NC(=O)C(CC(=O)Nc2ccc([N+](=O)[O-])cc2)S1)c1ccc(F)cc1 (stereo not drawn)	25.5	1.03
COc1ccccc1C/C(N)=N\OC(=O)COc1ccc2ccccc2c1	9.6	1.01
